Screens from PubChem.
Only some compounds are listed: those with a hit (about 0.4% of all), similar ones and a draw of the others.
EPAC1 antag: antagonists of human EPAC1; Potency, µM (titrated, usually from 115 µM), most hits filed as inhibitors; EPAC1 GEF assay, Rap1b-BODIPY-GDP exchange fluorescence; hit rate 0.14% among 360,000; O95398; note: nearly all actives have a fitted effect of over 50% in size
EPAC2 agonist: agonists of human EPAC2 (RAPGEF4); Potency, µM (titrated, usually from 154 µM), most hits filed as activators; EPAC2 activation, biochemical qHTS; response scale: 100% = 6.5 mM cAMP response; AID 720711; Q8WZA2; hit rate 0.079% among 360,000; note: nearly all actives have a fitted effect of over 50% in size
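Fluorescence exchange assay: 100 nM EPAC2 with 250 nM RAP1B-BODIPY-GDP and 50 uM GDP; compounds tested as a concentration-titration series (qHTS). Loss of Rap1-bound BODIPY-GDP fluorescence read at 480/540 nm; data normalized to 6.5 mM cAMP.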
EPAC2 antag: blocks human EPAC2 exchange factor; Q8WZA2; EPAC2 GEF exchange of Rap1B-BODIPY-GDP, fluorescence; Potency, µM (top dose mostly 114 µM), most hits filed as inhibitors; hit rate 0.18% among 360,000; note: nearly all actives have a fitted effect of over 45% in size
B2AR arrestin: beta2AR (human) beta-arrestin recruitment activity; AID 492947; beta-arrestin recruitment to beta2AR, cell-based reporter; hit rate 0.02% among 330,000; P07550; Potency, µM (top dose mostly 46.1 µM), actives largely listed as activators; note: nearly all actives have a fitted effect of over 65% in size
Target sequence (P07550 whole entry, looked up): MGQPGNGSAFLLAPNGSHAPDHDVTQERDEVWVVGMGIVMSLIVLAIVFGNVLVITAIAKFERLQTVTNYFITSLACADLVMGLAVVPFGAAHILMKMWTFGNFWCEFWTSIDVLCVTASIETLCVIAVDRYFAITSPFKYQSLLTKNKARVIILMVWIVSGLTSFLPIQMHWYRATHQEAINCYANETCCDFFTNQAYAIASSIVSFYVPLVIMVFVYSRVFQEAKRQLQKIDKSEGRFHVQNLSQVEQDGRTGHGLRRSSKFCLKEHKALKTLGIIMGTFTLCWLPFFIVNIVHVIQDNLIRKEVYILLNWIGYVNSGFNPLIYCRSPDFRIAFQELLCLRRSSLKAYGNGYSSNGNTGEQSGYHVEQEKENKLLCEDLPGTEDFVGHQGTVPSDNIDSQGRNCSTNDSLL
EPAC1 ag: agonists of human EPAC1; O95398; EPAC1 agonist qHTS, biochemical assay; response scale: 100% = response to 6.5 mM cAMP; Potency, µM (titrated, usually from 154 µM), hits mostly activators; hit rate 0.073% among 360,000; AID 720707; note: nearly all actives have a fitted effect of over 60% in size
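Nucleotide exchange by EPAC1 (100 nM) on Rap1B–BODIPY-GDP (250 nM) in the presence of 50 uM GDP is tracked fluorescently at 480/540 nm over 30 min. Signals are normalized to a 6.5 mM cAMP control.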
Of the large screens only hits and unclear results are named; the others gave an inactive call. Calls come from the whole dose curve; as a rule, active = well fitted curve in the direction sought with a large enough effect; inconclusive = small, poorly fitted or top-dose-only effect, or another doubt; inactive = no such curve, though single readings can be large; an effect the other way counts as inactive or inconclusive.

CCCn1nc([N+](=O)[O-])c(C(C#N)c2nc3ccccc3o2)c(Cl)c1=O (stereo unspecified)	EPAC2 antag 56.2µM
O=C1c2ccccc2C(=O)c2c1cccc2N1CCCC1	none
O=C1/C(=C/c2ccccn2)SC(=S)N1NS(=O)(=O)c1ccccc1	none
COc1cc(/C=N/NC(=O)c2csc3c2CCCC3)ccc1OCCN1CCOCC1	none
c1ccc2c(-c3csc(-c4ccncc4)n3)c[nH]c2c1	none
C[C@H](CO)N1C[C@H](C)[C@@H](CN(C)S(=O)(=O)c2ccccc2C#N)OCc2cnnn2CCCC1=O	none (no result: B2AR arrestin)
Cc1ccc(NC(=O)CN2C(=O)NC(C)(CC(C)C)C2=O)c(Br)c1 (stereo unspecified)	none
COc1ccc(/C=C2/SC(=O)N(NS(=O)(=O)c3ccccc3)C2=S)cc1OC	none
Cc1nn(CCc2nn[nH]n2)c2nc(-c3ccc(Br)cc3)cc(C(F)(F)F)c12	EPAC2 antag 32µM
CC1(C)NC(=O)N(CC(=O)OCC(=O)Nc2c(Br)cc([N+](=O)[O-])cc2Br)C1=O	none (no result: B2AR arrestin)
Cc1ccc(S(=O)(=O)/N=C2/NC(=O)/C(=C\c3cc(Br)cc(Br)c3O)S2)cc1	EPAC1 antag inconclusive, EPAC2 antag 79µM
C=CCn1c(=O)[nH]c2nc3cc(N=CN(C)C)c(C)cc3nc2c1=O	EPAC2 agonist inconclusive
Cc1ccc(NC(=S)NNC(C)(C)C)cc1	B2AR arrestin 8.9µM
Cc1cc2ccccn2c1C(=O)c1ccc(Cl)cc1	EPAC2 antag inconclusive
COC(=O)/N=C(/Cc1ccc(OC)cc1)c1ccc(OC)cc1	EPAC2 antag 56µM
Cc1ccc2oc(=O)c(/C=C(\O)CC(C)C)nc2c1	none
O=C(NCc1cccc(F)c1)c1cccc2c1C(=O)c1ccc(N3CCOCC3)cc1S2(=O)=O	EPAC2 agonist 89µM
CSc1nc(N(C)CCO)c2sc3nc(-c4ccco4)c4c(c3c2n1)CCC4	EPAC1 antag 45µM
Cc1nn(CCc2nn[nH]n2)c2nc(C(F)(F)F)cc(C(F)(F)F)c12	none
O=C1NC(=O)C2(N1)c1ccccc1-c1ccccc12	none (no result: B2AR arrestin)
c1ccc(-c2cn3nc(-c4ccccc4)c(-c4ccccc4)nc3n2)cc1	EPAC2 agonist inconclusive, EPAC1 ag inconclusive
CCc1ccc(CNc2ccc(O)cc2)cc1	EPAC1 antag 8.9µM, B2AR arrestin inconclusive
O=C(Nc1ccc([N+](=O)[O-])cc1)Nn1cnnc1	none
Cc1ccc(-c2cn3nc(-c4ccccc4)c(-c4ccccc4)nc3n2)cc1	EPAC2 agonist 100µM
CCc1nnc(NS(=O)(=O)c2ccc(NC(=S)NC(=O)/C=C/c3ccc(F)cc3)cc2)s1	EPAC1 antag 22µM
O=C1NC(=O)C2(N1)C(=O)c1cccc3cccc2c13 (stereo unspecified)	EPAC2 agonist inconclusive, EPAC1 ag 112µM (no result: B2AR arrestin)
Cc1cc(/C=C2/C(=N)N3C(=NC2=O)SN=C3S(C)(=O)=O)c(C)n1-c1ccccc1F	none
Nc1ccc(-c2c3ccc(=O)cc-3oc3cc(O)ccc23)cc1C(=O)O	EPAC2 agonist 100µM, EPAC1 ag 100µM
COc1cc([N+](=O)[O-])c2ncsc2c1	none
O=C(Cn1ccc(=O)[nH]c1=O)c1ccc([N+](=O)[O-])o1	EPAC2 agonist inconclusive, EPAC1 ag 100µM (no result: B2AR arrestin)
CN1CCN(S(=O)(=O)c2ccc(N(C)Cc3ccc(OC(F)F)cc3)c([N+](=O)[O-])c2)CC1	none
